Assays:
Conditions in all cases: treatment time: 24 h
[1] = tested on: A549-ACTB-RAB5A; experiment: lowest phenotypically active concentration; higher = less potent
Method in brief: (§1)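 After 24 h at 0.3, 1, 3 or 9 µM, with four wells per treatment, fifteen gene-edited A549, HepG2 and WPMY1 reporter lines carrying BFP, GFP and RFP/FusionRed were imaged live. Each well's live-cell features were expressed relative to solvent control wells. Deviation required ≥3 of 4 wells past the 95th percentile of control Euclidean distances, and reproducibility a median replicate Pearson correlation over the 95th percentile of non-replicates. Phenotypic activity rested on both.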

[2] = tested on: A549-CANX-COX4; experiment: as above
Method in brief: as §1

[3] = tested on: A549-GM130-SQSTM1; experiment: as above
Method in brief: as §1

[4] = tested on: A549-TP53BP1-CLTA; experiment: as above
Method in brief: as §1

[5] = tested on: A549-TUBA1B-RELA; experiment: as above
Method in brief: as §1

[6] = tested on: HepG2-GM130-SQSTM1; experiment: as above
Method in brief: as §1

[7] = tested on: A549-ACTB-RAB5A; experiment: phenotypically active (imaging signature differs from DMSO and reproducible) at any of 0.3-9 uM (binary (1 = active, 0 = inactive)); higher = active
Method in brief: as §1

[8] = tested on: A549-CANX-COX4; experiment: as above
Method in brief: as §1

[9] = tested on: A549-GM130-SQSTM1; experiment: as above
Method in brief: as §1

[10] = tested on: A549-TP53BP1-CLTA; experiment: as above
Method in brief: as §1

[11] = tested on: A549-TUBA1B-RELA; experiment: as above
Method in brief: as §1

[12] = tested on: HepG2-ACTB-RAB5A; experiment: as above
Method in brief: as §1

[13] = tested on: HepG2-CANX-COX4; experiment: as above
Method in brief: as §1

[14] = tested on: HepG2-GM130-SQSTM1; experiment: as above
Method in brief: as §1

[15] = tested on: HepG2-TP53BP1-CLTA; experiment: as above
Method in brief: as §1

[16] = tested on: HepG2-TUBA1B-RELA; experiment: as above
Method in brief: as §1

[17] = tested on: WPMY1-CANX-COX4; experiment: as above
Method in brief: as §1

[18] = tested on: WPMY1-GM130-SQSTM1; experiment: as above
Method in brief: as §1

[19] = tested on: WPMY1-TP53BP1-CLTA; experiment: as above
Method in brief: as §1

[20] = tested on: WPMY1-TUBA1B-RELA; experiment: as above
Method in brief: as §1

| SMILES | lowest phenotypically active concentration [1] [µM] | lowest phenotypically active concentration [2] [µM] | lowest phenotypically active concentration [3] [µM] | lowest phenotypically active concentration [4] [µM] | lowest phenotypically active concentration [5] [µM] | lowest phenotypically active concentration [6] [µM] | phenotypically active [7] | phenotypically active [8] | phenotypically active [9] | phenotypically active [10] | phenotypically active [11] | phenotypically active [12] | phenotypically active [13] | phenotypically active [14] | phenotypically active [15] | phenotypically active [16] | phenotypically active [17] | phenotypically active [18] | phenotypically active [19] | phenotypically active [20] |
| --- | --- | --- | --- | --- | --- | --- | --- | --- | --- | --- | --- | --- | --- | --- | --- | --- | --- | --- | --- | --- |
| O=C1Nc2ccc(F)cc2C1=C1Nc2ccccc2C1=NO [5'-Fluoroindirubinoxime] | 1 | 1 | 1 | 1 | 1 | 1 | 1 (active) | 1 (active) | 1 (active) | 1 (active) | 1 (active) | 1 (active) | 1 (active) | 1 (active) | 1 (active) | 1 (active) | 1 (active) | 1 (active) | 1 (active) | 1 (active) |
| Cc1ccc([N+](=O)[O-])cc1S(=O)(=O)N(C)/N=C/c1cnc2ccc(Br)cn12 | ≤ 0.3 | ≤ 0.3 | ≤ 0.3 | ≤ 0.3 | ≤ 0.3 | ≤ 0.3 | 1 (active) | 1 (active) | 1 (active) | 1 (active) | 1 (active) | 1 (active) | 1 (active) | 1 (active) | 1 (active) | 1 (active) | 1 (active) | 1 (active) | 1 (active) | 1 (active) |
| COc1ccccc1-c1c[nH]c2ncc(-c3cncc(C(=O)N(C)C)c3)cc12 | ≤ 0.3 | 1 | ≤ 0.3 | ≤ 0.3 | ≤ 0.3 | ≤ 0.3 | 1 (active) | 1 (active) | 1 (active) | 1 (active) | 1 (active) | 1 (active) | 1 (active) | 1 (active) | 1 (active) | 1 (active) | 1 (active) | 1 (active) | 1 (active) | 1 (active) |
| CCN(CCO)CCCOc1ccc2c(Nc3cc(CC(=O)Nc4cccc(F)c4)n[nH]3)ncnc2c1 [barasertib-HQPA] | ≤ 0.3 | ≤ 0.3 | ≤ 0.3 | ≤ 0.3 | ≤ 0.3 | ≤ 0.3 | 1 (active) | 1 (active) | 1 (active) | 1 (active) | 1 (active) | 1 (active) | 1 (active) | 1 (active) | 1 (active) | 1 (active) | 1 (active) | 1 (active) | 1 (active) | 1 (active) |
| COc1c(C)cnc(Cn2cc(C#CCC(C)(C)O)c3c(Cl)nc(N)nc32)c1C | ≤ 0.3 | ≤ 0.3 | ≤ 0.3 | ≤ 0.3 | ≤ 0.3 | ≤ 0.3 | 1 (active) | 1 (active) | 1 (active) | 1 (active) | 1 (active) | 1 (active) | 1 (active) | 1 (active) | 1 (active) | 1 (active) | 1 (active) | 1 (active) | 1 (active) | 1 (active) |

From the supplement of paper PMC7411054
